Compounds with a hit are over-represented: about 10% of the library has one in this group of screens.
GLS inh – qHTS for Inhibitors of Glutaminase (GLS); Glutaminase kidney isoform, mitochondrial (Homo sapiens), O94925; GLS enzymatic activity, qHTS titration; Potency, µM (doses to about 45.5 µM), for inactives: at the highest dose activity change, negative = inhibition, hits mostly inhibitors; hit rate 0.21% among 410,000; AID 624170, 2012; further: on the % scale 0 is the no-effect control and ±100 the full control effect
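Enzyme dispensed in phosphate buffer (45 mM, pH 8.2, 0.02% Tween-20), compounds pinned in, then 1 mM L-glutamine solution and the glutamate oxidase–HRP–Amplex Red mix added; fluorescence read immediately and again after 30 min at room temperature.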
G9a inh – qHTS Assay for Inhibitors of Histone Lysine Methyltransferase G9a; Histone-lysine N-methyltransferase EHMT2 (Homo sapiens), Q96KQ7; G9a H3K9 monomethylation, AlphaScreen, 2 h; Potency, µM (series often up to 102 µM), for the others: top-dose activity, negative = inhibition, hits mostly inhibitors; hit rate 8.8% among 350,000; further: on the % scale 0 is the no-effect control and ±100 the full control effect; nearly all actives have a fitted effect of over 75% in size
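Step 1: enzyme (final 20 nM) with compound, 15 min RT. Step 2: substrate peptide 500 nM and SAM 20 uM, 2 h RT. Step 3: anti-H3K9me1 antibody and AlphaScreen beads, 10 min, then plate read.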
HP1b binding inh – HTS for Inhibitors of HP1-beta Chromodomain Interactions with Methylated Histone Tails; hit rate 0.56% among 390,000; AID 540317, 2011; Potency, µM (top dose mostly 114 µM), without a hit: top-dose activity change, negative = inhibition, actives largely listed as inhibitors; AlphaScreen HP1-beta / biotin-H3K9me3 peptide binding; Chromobox protein homolog 1 (Homo sapiens), P83916; further: nearly all actives have a fitted effect of over 70% in size
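AlphaScreen: HP1-beta (50 nM) preformed 30 min with biotin-H3(1-18)K9me3 peptide (50 nM) in PBS pH 7.4, 0.01% Tween-20. Compound added for 30 min at RT, then streptavidin donor/nickel chelate acceptor beads (10 ug/mL) for 30 min.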
BAZ2B inh – qHTS Assay for Inhibitors of BAZ2B | hit rate 4.4% among 360,000 | AlphaScreen BAZ2B-H3K14Ac peptide displacement | Potency, µM (titrated, usually from 114 µM), inactives show top-dose activity change, negative = inhibition, usual class: inhibitors; further: on the % scale 0 is the no-effect control and ±100 the full control effect; nearly all actives have a fitted effect of over 60% in size
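Complex of BAZ2B and biotin-H3K14Ac (50 nM apiece) forms over 30 min at RT, then faces library compounds up to 110 uM for another 30 min; AlphaScreen beads added, 20 min dark incubation, luminescence read.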
JMJD2A Tudor inh – qHTS Assay for Inhibitors of JMJD2A-Tudor Domain | hit rate 4.4% among 390,000 | AID 504339, 2011 | Lysine-specific demethylase 4A (Homo sapiens), O75164 | Potency, µM (doses to about 114 µM), for the others: top-dose activity change, negative = inhibition, hits mostly inhibitors | AlphaScreen JMJD2A-Tudor / H3K4me3 peptide binding; further: on the % scale 0 is the no-effect control and ±100 the full control effect; nearly all actives have a fitted effect of over 50% in size
Target sequence (O75164 whole entry, looked up, the tested form may be a part): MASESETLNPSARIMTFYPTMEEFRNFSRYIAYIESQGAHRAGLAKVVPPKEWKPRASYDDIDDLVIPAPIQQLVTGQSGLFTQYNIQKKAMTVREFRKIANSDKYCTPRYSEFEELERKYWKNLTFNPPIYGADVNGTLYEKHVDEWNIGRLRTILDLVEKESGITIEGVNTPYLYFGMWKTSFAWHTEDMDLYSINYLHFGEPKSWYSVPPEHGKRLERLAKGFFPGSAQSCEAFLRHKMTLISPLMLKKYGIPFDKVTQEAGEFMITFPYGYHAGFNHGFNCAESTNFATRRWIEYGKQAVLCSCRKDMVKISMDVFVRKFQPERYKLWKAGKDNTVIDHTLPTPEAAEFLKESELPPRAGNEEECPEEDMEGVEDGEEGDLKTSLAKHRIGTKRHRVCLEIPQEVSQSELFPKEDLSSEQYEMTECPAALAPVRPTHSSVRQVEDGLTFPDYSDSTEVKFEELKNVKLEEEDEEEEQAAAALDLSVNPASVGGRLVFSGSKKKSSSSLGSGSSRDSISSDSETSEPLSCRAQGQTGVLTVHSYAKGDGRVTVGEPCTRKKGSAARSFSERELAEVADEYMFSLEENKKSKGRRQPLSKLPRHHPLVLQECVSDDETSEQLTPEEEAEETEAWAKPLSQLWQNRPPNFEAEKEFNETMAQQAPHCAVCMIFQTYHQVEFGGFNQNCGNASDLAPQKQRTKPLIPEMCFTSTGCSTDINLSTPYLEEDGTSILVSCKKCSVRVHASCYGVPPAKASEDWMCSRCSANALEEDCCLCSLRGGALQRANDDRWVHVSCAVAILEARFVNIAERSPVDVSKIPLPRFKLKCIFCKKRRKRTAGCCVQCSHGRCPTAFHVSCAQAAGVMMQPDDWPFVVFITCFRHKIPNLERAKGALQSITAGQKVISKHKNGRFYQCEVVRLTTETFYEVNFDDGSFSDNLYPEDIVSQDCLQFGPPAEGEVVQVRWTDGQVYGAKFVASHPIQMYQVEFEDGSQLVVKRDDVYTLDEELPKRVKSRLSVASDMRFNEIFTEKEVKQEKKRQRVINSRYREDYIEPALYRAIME
* marks the source's active call; other numbers are inactive results; ? = inconclusive; . = not tested or not shown; [ ] = another dose, or the depositor's remark. The call rests on the fitted dose curve; in most records, active means well fitted curve in the direction sought with a large enough effect; inconclusive means small, poorly fitted or top-dose-only effect, or another doubt; inactive means no such curve, though single readings can be large; an effect the other way counts as inactive or inconclusive. Potency means the concentration at half of the fitted maximal effect.

SMILES | GLS inh | G9a inh | HP1b binding inh | BAZ2B inh | JMJD2A Tudor inh
Cc1c(C)c2ccc(OCC(=O)NC(Cc3ccc(Cl)cc3)C(=O)O)cc2oc1=O (stereo not given) | 19% | 14%[12.7 µM] | 14% | -3% | -12%
CS(=O)(=O)N(CC(=O)N1CCN(c2ccccc2)CC1)c1cccc(Br)c1 | 0% | 89µM* | 15% | -2% | -11%
COc1ccc2ccccc2c1-c1sc(Nc2ccccc2)n[n+]1-c1ccc(F)cc1 | 7% | 50µM* | ? | 32µM* | 40µM*
CCc1ccc(O)c(N=Cc2ccccc2O)c1 | 1% | ? | 18% | ? | ?
CCOC(=O)c1ccc(-c2ccc(/C=C(\C#N)C(=O)NCC3CCCO3)o2)cc1 (stereo not given) | 0% | 44%[12.7 µM] | 14% | 5% | -16%
CCOC(=O)c1cnc(N2CCN(c3ccc(OC)cc3)CC2)c2ccccc12 | 2% | 14µM* | 1%[57 µM] | ? | ?
